Measurements from PubChem BioAssay AID594 (National Center for Advancing Translational Sciences (NCATS), 2007).
Screen size: about 59,000 compounds; about 30 (0.05%) were called active. No stated cut-off is given here; in the data, active means max dye-equivalent concentration above about 11 nM; inconclusive means between about 1.1 nM and that limit; inactive means weaker than that. For the sample, actives were picked, then their nearest neighbours and some compounds at random.

test: qHTS Assay for Spectroscopic Profiling in Rhodamine Spectral Region; details: Rhodamine-region fluorescence, 547/598 nm, Tris buffer
Text: NIH Molecular Libraries Screening Centers Network [MLSCN] NIH Chemical Genomics Center [NCGC] […] Occasionally, the artifactual effect may originate from the compound#s own spectral or other biophysical properties which generally tend to track its assay concentration. Pre-screening/profiling the library with respect to the compounds# spectral properties should help one exclude false positives early on. While the most informative fluorescent profiling data set is obtained by performing a full excitation and emission scan of each well by using a monochromator-based plate reader, such an approach is practical only on a very limited scale as scanning each well requires long time. An alternative approach, applied here, is to perform plate reader scans using selected excitation and emission wavelength pairs to generate a multidimensional relational database that correlates compound concentration and the respective relative fluorescence intensity at a given wavelength set. A standard curve of rhodamine present on each plate as six-point concentration series, was used to compute a normalized fluorescence response, termed dye-equivalent concentration, for each compound at each concentration.
NCGC Assay Protocol Summary: Buffer: 100 mM Tris buffer, pH 8.0 Dye standard plate: The wells in columns 1 through 4 of a Kalypsys polypropylene 1536-well compound plate were filled with standard solutions of fluorophore corresponding to the spectral region of interest. Solutions of rhodamine were placed in the following wells: E1, F1: 3 mM, E2, F2: 300 uM, E3, F3: 30 uM, E4, F4: zero (DMSO), G1, H1: 3 uM, G2, H2: […], G3, H3: 300 nM, G4, H4: zero (DMSO). Assay Steps: Six uL of buffer were dispensed to 1536-well Greiner black plates. Compounds and dye standards (23 nL) were transferred via Kalypsys PinTool. The plates were incubated for 15 min at room temperature, and then read on ViewLux (Perkin-Elmer) High-throughput CCD imager using 547 nm and 598 nm excitation and emission filter set. Keywords: NIH Roadmap, MLSCN, MLI, MLSMR, qHTS, NCGC, Rhodamine , Fluorescent Profiling.

Max dye-equivalent concentration, inactive:
Cc1ccc(NC(=O)Cn2nc(C)c3ccccc3c2=O)c(C)c1
COc1ccc2c(c1)CCc1c(C(=O)N3CCc4ccccc4C3)noc1-2
COCCNC(=O)CSc1nc2c(n1-c1ccccc1)CCCC2
COCCNC(=O)CN(C(=O)CCC(=O)Nc1cc(C)on1)c1ccc(C)cc1C
O=C(CCCC(=O)N(CC(=O)NC1CCCC1)Cc1ccccc1Cl)Nc1ccccn1
Cc1ccc(C)c(NC(=O)C2CCCN2C(=O)OC(C)(C)C)c1 (configuration not stated)
CCOC(=O)c1cc2cc(C)ccc2[nH]1
CCOC(=O)Cc1c(C)nc2c(C#N)c(C)nn2c1C
CN(C)CCCNc1c2c(c(C#N)c3nc4ccccc4n13)CCC2
CC(C)C(=O)N1CCN(CCN=CC2=C(O)CC(c3ccco3)CC2=O)CC1 (configuration not stated)
O=C(COC(=O)c1ccc2c(c1)OCCO2)NCc1ccccc1
CCOC(=O)N1CCN(C(=O)c2cc3c(ccc4ccccc43)oc2=O)CC1
CCOc1ccc(-c2cn(S(=O)(=O)c3cccc4nsnc34)nc2N)cc1
Cc1nc2nc(CSc3nc4ccccc4s3)cc(=O)n2[nH]1
Cn1c(=O)c2c(nc(N3CCCCCC3)n2CC(O)COc2ccc(Cl)cc2)n(C)c1=O (configuration not stated)
O=C1CCCc2c1[nH]c1ccc(Br)cc21
CCOP1(=O)C=C(C(C)(C)C)OC1c1ccc(F)cc1 (configuration not stated)
CCNS(=O)(=O)c1ccc(NC(=O)Nc2cccc(C(F)(F)F)c2)cc1
COc1ccc(CCNC(=O)c2cc3sccc3n2C)cc1OC
CCO/C([O-])=N/c1c[n+](N2CCOCC2)no1
CCOC(=O)c1sc(NC(=O)CSc2nnc(-c3ccco3)o2)c(C(=O)OCC)c1C
O=C(CN1CCN(S(=O)(=O)/C=C/c2ccccc2)CC1)NC(=O)NCc1ccco1
O=C(CSc1nnc(-c2ccc(NS(=O)(=O)c3ccccc3)cc2)o1)NCC1CCCO1 (configuration not stated)
CN(CC(=O)NC1CCCCC1)S(=O)(=O)c1ccc(Br)s1
Cc1cc(N2CCCC2=O)cc(C)c1S(N)(=O)=O
CCN1CCN(C(=O)c2ccccc2N(C)S(=O)(=O)c2ccc(C)cc2)CC1
O=C(C1CCC(C(=O)N2CCCC2)CC1)N1CCCC1 (configuration not stated)
COc1cc(OC)c(C(=O)Nc2ccc(N(C)C)cc2)cc1OC
CC(C)(O)C#Cc1ccc(C(=O)N2CCC(C(N)=O)(N3CCCCC3)CC2)cc1
COc1ccc2[nH]c3cc4c(=O)c5cc(OC)ccc5[nH]c4cc3c(=O)c2c1
CCn1c(NCCc2ccc(OC)c(OC)c2)nc2c1c(=O)n(C)c(=O)n2C
COc1ccccc1C(=O)N1CCNC(=O)C1CC(=O)Nc1ccc(Cl)cc1 (configuration not stated)
CCCC1CC(C)(C(=O)Cn2[nH]c(=O)ccc2=O)OC1=O (configuration not stated)
CCn1c(-c2cc(OC)ccc2OC)csc1=Nc1c(C)n(C)n(-c2ccccc2)c1=O
COc1ccc(S(=O)(=O)N2CCCC(C(=O)Nc3ccc(NC(=O)c4ccccn4)cc3)C2)cc1 (configuration not stated)
COc1cc(C2C(C(=O)c3sc(C)nc3C)=C(O)C(=O)N2CCN(C)C)cc(OC)c1OC (configuration not stated)
CCOC(=O)c1sc(=S)n2c1[nH]c(=O)c1ccc(C(=O)OC)cc12
CCn1c(=O)cc(OCC(=O)NCCCN2CCN(c3cccc(Cl)c3)CC2)c2ccccc21
COCCn1c(=O)c(C)nc2cnc(N(C)C)nc21
C=C(Br)CN1CCN(CC(=C)Br)CC1
CC1(C)Cc2c(C#N)c(SCc3nc4ccccc4[nH]3)nc(N3CCOCC3)c2CO1
CCC(=O)Nc1sc(C(=O)N2CCCCC2)c(C)c1C#N
O=C(CSc1nnc(-c2ccccc2)o1)N1CCOCC1
COc1ccc(C(CNC(=O)c2cccnc2SC)N2CCOCC2)cc1 (configuration not stated)
CC(C)OC(=O)C(C#N)c1nc2ccccc2nc1N1CCN(Cc2ccccc2)CC1 (configuration not stated)
O=C(Nc1ccon1)c1sc2ccccc2c1Cl
Cc1cc(Cl)ccc1OCC(=O)Oc1c(Cl)c(Cl)c(Cl)c(Cl)c1Cl
CCOC(=O)CSc1nncc2ccc(OC)c(OC)c12
Cc1ccc2nc(NCCCNC(=O)c3cnccn3)c(C#N)cc2c1
FC(F)(F)c1ccccc1-c1cc(NCc2ccccc2)ncn1
CCOC(=O)N1CCN(S(=O)(=O)c2cc(Br)cc3c2N(C(=O)C2CC2)CC3)CC1
Cc1ccccc1NC(=O)c1cc(S(=O)(=O)N2CCOCC2)cs1
CC(=O)c1c(C)c[nH]c1C
C/C(=C(\C#N)C(=O)NCCCN1CCOCC1)N(C)C
CC(C)C[C@H](NC(=O)Nc1cccc(C(F)(F)F)c1)C(=O)O
Clc1ccc(Nc2nc(-c3cccs3)cs2)nc1
COCCn1c(=O)c(-c2cccs2)nc2cncnc21
O=S(=O)(NCc1cccnc1)c1ccc(Br)s1
CCOc1ccc2c(c1)cc(CN(C(=O)CC)C1CCCCC1)c1nnnn12
OCCCNC(c1ccccc1)c1ccc(O)cc1 (configuration not stated)
O=C(CSc1nc2cc3c(cc2c(=O)n1CCC1=CCCCC1)OCO3)NCc1ccco1
Cc1cc(=O)cc(C)[nH]1
O=C(CCn1c(=O)oc2ccccc21)Nc1ccon1
COC(=O)CN(c1cccc(C(C)=O)c1)S(C)(=O)=O
COc1ccc2[nH]c3c(=O)n(Cc4ccco4)cnc3c2c1
O=C(Nc1ccc2c(c1)OCCO2)C1CCCN(c2ncccn2)C1 (configuration not stated)
CC(=O)c1cccc(NC(=O)N2CCCC2C(=O)NCCC(C)C)c1 (configuration not stated)
CCCCSc1nnc(-c2ccc(NC(=O)CC)cc2)n1C
O=C(c1cc(C(F)(F)F)cc(C(F)(F)F)c1)N1CCC[C@@]2(CCN(c3ccccn3)C2)C1
Cc1cc(=O)oc(C)c1C(=O)NC1CC(C)(C)NC(C)(C)C1
COc1ccc(C2C(C(=O)N3CCN(c4ccc(OC)cc4)CC3)c3ccccc3C(=O)N2C)cc1 (configuration not stated)
O=C(CNS(=O)(=O)c1cccc(C(F)(F)F)c1)Nc1ccccc1F
